Most compounds without a hit are left out; they make up all but 2.7% or so of the library.
MPTP block: mitochondrial permeability transition pore inhibitors, primary screen, biochemical, isolated mouse mitochondria, absorbance; Ca2+ swelling absorbance, 30 min; AID 602449, 2012; inhibition, % at 10 µM; 1.4% of 360,000 active;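 active = inhibition of 50% or more, scaled per plate between neutral and stimulator controls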;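 also: 0% = DMSO wells given calcium and 100% = 1 mM EGTA wells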
F508del corr: F508del CFTR correction, initial screen, CFBE line, single point. CFBE cells, YFP halide quenching; stimulated with forskolin plus potentiator P3; % fluorescence drop versus neutral controls. activity (quench increase), % at 7.58 µM. 0.36% of 350,000 active. AID 720511, 2013;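 active = mean added fluorescence quench of at least 8% versus neutral control, with both replicates also reaching 8%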;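 also: cells transiently co-express mutant CFTR-F508del with the halide-sensitive YFP; corrector assay measuring rescue of mutant channel to the surface after 24 h compound exposure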
NRP1-CendR mod: modulators of CendR peptide binding to NRP-1, primary screen, biochemical, fluorescence polarization, uHTS. 0.85% of 360,000 active. Neuropilin-1 (Homo sapiens), O14786. AID 602438, 2012. inhibition, % at 25 µM. FAM-RPARPAR peptide binding to NRP-1;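 active = inhibition or corrected inhibition above about 18%, plus a signal ratio from 0.5 to 1.5, limit read from the data, passing the limit was not always enough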
ATG4B inh: ATG4B protease inhibitors, primary screen, biochemical, fluorescence, uHTS | Cysteine protease ATG4B (Homo sapiens), Q9Y4P1 | ATG4B cleavage of LC3-PLA2, NBD-HPC fluorescence, 1 h | inhibition, % at 8.33 µM | 0.51% of 340,000 active; in the data active = inhibition above about 40%
Target sequence (Q9Y4P1 whole entry, looked up): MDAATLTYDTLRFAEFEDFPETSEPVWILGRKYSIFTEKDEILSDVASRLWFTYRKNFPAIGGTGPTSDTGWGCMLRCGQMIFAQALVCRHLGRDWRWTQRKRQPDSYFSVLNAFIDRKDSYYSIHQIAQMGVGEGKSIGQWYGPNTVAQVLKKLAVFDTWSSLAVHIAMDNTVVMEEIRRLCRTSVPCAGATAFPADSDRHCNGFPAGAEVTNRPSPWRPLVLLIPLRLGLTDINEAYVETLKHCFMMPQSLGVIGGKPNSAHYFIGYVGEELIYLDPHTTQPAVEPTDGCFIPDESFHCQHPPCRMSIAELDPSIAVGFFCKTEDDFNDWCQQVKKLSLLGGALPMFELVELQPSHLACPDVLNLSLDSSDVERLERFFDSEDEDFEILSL
SKN-1 block: suppressors of acrylamide-induced Pgst-4::GFP reporter in worms, primary screen, SKN-1 inhibitor project, whole organism, uHTS, GFP/RFP fluorescence ratio, strain VP596. C. elegans VP596 Pgst-4::GFP/RFP ratio, 24 h. inhibition, % at 21.8 µM. 0.49% of 360,000 active;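 active = interference check ratio from 0.5 to 1.5 plus GFP to RFP signal ratio inhibition reaching or exceeding a fixed threshold, cut at about 30% in these data, passing the limit was not always enough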
Rh123 counter: fluorescence retest of MPTP screen hits in isolated mitochondria, single concentration. 78% of 5,000 active. inhibition, % at 10 µM. shares compounds with MPTP block. membrane potential, Rhodamine 123 fluorescence; in the data active = inhibition above about 22%;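 also: 0% = DMSO vehicle and 100% = positive control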
The depositor's hits bear a star; x = not tested or not shown.

SMILES	MPTP block	F508del corr	NRP1-CendR mod	ATG4B inh	SKN-1 block	Rh123 counter
CCOC(=O)c1sc(NC(=O)Nc2ccc(Cl)cc2)cc1C	116.2*	x	10.5	-5.0	-10.6	46.7*
Cc1cc(OCC(=O)Nc2ccc3oc(-c4ccncc4)nc3c2)ccc1Cl	4.5	x	-8.1	2.6	-1.8	x
CC1CCCC(NC(=S)Nc2cccc(S(=O)(=O)N(C)C)c2)C1C (stereo not given)	72.8*	0.0	2.1	17.9	-7.7	92.0*
COc1ccc(NS(=O)(=O)c2ccc3oc4ccccc4c3c2)cn1	60.4*	x	-2.2	-6.0	-1.7	64.3*
CCN1/C(=C/c2ccc3cc(C)ccc3[n+]2CC)Sc2cc(C)c(C)cc21	105.9*	-3.3	-213.0	21.3	64.3	93.5*
Cc1ccc(NC(=S)/C(C#N)=C2/Nc3ccccc3S2)cc1	64.6*	5.9	-16.5	x	29.6	39.3*
CCN(c1ccccc1)S(=O)(=O)c1cc(NC(=O)Nc2ccccc2C#N)ccc1Cl	96.3*	x	11.5	-12.5	1.3	94.9*
S=C(NN=C(c1ccccc1)c1ccccn1)N(Cc1ccccn1)Cc1ccccn1	-0.6	0.6	-3.8	3.1	10.5	x
COc1ccc(S(=O)(=O)N(C)C[C@H]2Oc3ccc(NS(=O)(=O)c4ccc(F)cc4)cc3CC(=O)N([C@H](C)CO)C[C@@H]2C)cc1	x	2.1	x	x	x	x
CC(=O)Oc1c(I)cc(I)cc1C(=O)Nc1ccc(Cl)cc1	70.5*	-1.5	15.2	23.9	3.3	68.9*
COc1ccc(NC(=O)Nc2ccc3c(c2)[C@@H]2C[C@@H](CC(=O)N4CCc5ccccc5C4)O[C@H](CO)[C@@H]2O3)cc1	x	0.5	x	x	x	x
COc1ccc(/C=C2/SC(=S)N(c3ccc(S(=O)(=O)Nc4nccs4)cc3)C2=O)cc1	89.2*	x	-21.7	-1.6	8.2	64.3*
CNc1cc(CSc2ccc(Cl)cc2)nc(C)n1	-1.1	-0.7	2.8	-2.7	11.2	x
N#Cc1ccc(-c2ccc3c(c2)[C@@H]2[C@@H](CCN2C(=O)c2ccccc2F)[C@H](CO)N3)cc1	x	2.7	x	x	x	x
Cc1ccc(S(=O)(=O)Nc2ccc(NC(=O)Nc3cccc(C(F)(F)F)c3)cc2)cc1	97.7*	x	-3.4	15.5	-5.7	61.4*
O=S(=O)(N[C@H]1CC[C@H](CCn2cc(-c3ccccc3F)nn2)O[C@H]1CO)c1ccc(F)cc1	x	-2.4	x	x	x	x
Cc1ccc(/C=C2/SC(=S)N(c3ccc(S(=O)(=O)Nc4nccs4)cc3)C2=O)cc1	95.7*	x	-29.2	-2.6	-23.9	74.6*
CC(C)(C)NC(=O)Nc1ccc(Br)cc1	57.8*	1.2	-8.1	2.1	16.6	76.8*
CC(Oc1ccc(Cl)cc1Cl)C(=O)Nc1ccncc1 (stereo not given)	76.8*	x	-3.6	3.5	-15.3	73.6*
CCCCNc1c(-c2ccc(Sc3ccc(OC)cc3)cc2)nc2cc(C)ccn12	59.7*	2.3	-10.7	7.9	5.7	96.7*
COc1ccc(NC(=O)C2CCN(C(=O)Cc3ccccc3)CC2)cc1OC	-0.7	-0.3	2.5	-5.5	9.7	x
O=C(/C=C/c1c(Cl)cccc1Cl)Nc1ccncc1	61.5*	x	-3.1	-15.3	29.4	57.0*
C[C@@H]1CN([C@@H](C)CO)C(=O)Cc2cc(NC(=O)CCC(F)(F)F)ccc2O[C@H]1CN(C)C(=O)Nc1ccc(F)cc1	x	-4.0	x	x	x	x
Cc1nn(C)c(C)c1NC(=O)Nc1cccc(C(F)(F)F)c1	72.0*	x	14.7	-3.6	3.0	53.8*
CC(C)(C)c1ccc(C(=O)N/N=C/c2cccc(Cl)c2)cc1	80.8*	x	-0.3	-5.1	-14.1	84.5*
O=C(NNC1=C(C(=O)C(F)(F)F)CCC1)c1cccc(O)c1	0.0	x	-10.0	0.5	6.0	x
Cc1cc(Nc2ccc([N+](=O)[O-])cc2)c2ccccc2n1	1.6	-9.9	-15.4	4.8	-3.1	x

Compound activity deposited in PubChem BioAssay by several laboratories.
